In PubChem BioAssay (NCATS):
Results filed as inconclusive are left out. The source made the active and inactive calls. Unless noted, the call rests on the fitted dose curve; in most records, active means well fitted curve in the direction sought with a large enough effect; inconclusive means small, poorly fitted or top-dose-only effect, or another doubt; inactive means no such curve, though single readings can be large; an effect the other way counts as inactive or inconclusive.

Columns and labels:
[1] = target: Lysosomal acid glucosylceramidase (Homo sapiens) (UniProt P04062); assay: Glucocerebrosidase-p2 (AID 348; in the data active means potency below about 10 µM; further: potency means the concentration at half of the fitted maximal effect); details: purified GBA, blue fluorogenic substrate, 40 min
Summary of the method: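 Normal human glucocerebrosidase (0.2 nM) with blue fluorogenic substrate (80 uM final) in citrate/phosphate pH 5.9 with 10mM sodium taurocholate, 0.01% tween-20; 40 min RT, NaOH/glycine stop; fluorescence Ex 365/Em 440; AC50 from a titration from 0.6 nM upwards.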

[2] = AP1 Signaling Pathway (AID 357; active means well fitted curve in either direction with a large enough effect, not every such curve was filed as active;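 further: ME-180 reporter cells stimulated with EGF at its EC50 level; on the % scale 0 is the no-effect control and ±100 the full control effect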); details: ME-180 AP-1-bla reporter, EGF-induced, beta-lactamase ratio, 5 h; at 7.69 µM (top of the series) unless noted
Summary of the method: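 Modulation of EGF-driven AP-1 transcription was assessed with a beta-lactamase reporter in ME-180 cells. Compound and EC50 EGF were co-incubated 5 hours at 37 °C before 2.5-hour CCF4 loading at room temperature and dual-emission reading.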

[3] = NFAT Signaling Pathway (AID 444; active means well fitted curve in either direction with a large enough effect, not every such curve was filed as active;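 further: carbachol stimulus at about its EC50 of 1 µM final; on the % scale 0 is the no-effect control and ±100 the full control effect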); details: Jurkat NFAT-bla M1, carbachol, beta-lactamase ratio, 5 h; at 7.69 µM (top of the series) unless noted
Summary of the method: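 Read-out: CCF4 FRET ratio (460 nm/530 nm) after 1 h RT dye loading, used for %activity and AC50 from titration series. Cells: Jurkat NFAT-β-lactamase/M1 line, treated with compound plus 1 uM carbachol for 5 h, 37 °C.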

[4] = Stat Signaling Pathway (AID 446; active means well fitted curve in either direction with a large enough effect, not every such curve was filed as active;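 further: ME-180 cervical cancer cells given 40 pM IL-6 alongside compound; SIE-controlled beta-lactamase reporter measured as 460/530 nm FRET emission ratio; on the % scale 0 is the no-effect control and ±100 the full control effect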); details: ME-180 (cervical carcinoma) SIE beta-lactamase reporter, IL-6 stimulated, 5 h; at 7.69 µM (top of the series) unless noted
Summary of the method: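 Normalization used AC90 stimulation (300 pM IL-6) and AC90 inhibition (125 nM pan-JAK inhibitor at 40 pM IL-6). The underlying signal is SIE-driven beta-lactamase in ME-180 cells after 5 h IL-6 exposure with compound.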

[5] = target: Glucocorticoid receptor (Homo sapiens) (UniProt P04150); assay: GR-GFP Redistribution (AID 450;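 active means compounds whose dose series gives a full or clear partial fitted curve of increased nuclear translocation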; further: potency means the concentration at half of the fitted maximal effect); details: U2OS GR-GFP nuclear translocation, laser cytometry, 2 h
[6] = target: Glucocorticoid receptor (Homo sapiens) (UniProt P04150); assay: GR-EFC Redistribution (AID 451; calls by dose curve; further: potency means the concentration at half of the fitted maximal effect); details: CHO-K1 GR-EFC translocation, beta-gal luminescence, 2 h
Summary of the method: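 Translocation of GR-ED fusion to nuclear EA restores b-gal, read by luminescence after 1 h room-temperature detection. Engineered CHO-K1 biosensor cells, 1,000/well, exposed 2 h at 37 C to titrations up to 46 uM final.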

[7] = target: Mitogen-activated protein kinase 10 (Mus musculus) (UniProt Q61831); assay: JNK3 AlphaScreen Assay (AID 530; active means well fitted curve in either direction with a large enough effect, not every such curve was filed as active;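 further: kinase came from lysate of stimulated human HepG2 cells; signal reports phosphorylation of biotinylated GST-cJun 1-79 at Ser73 with 10 µM ATP; on the % scale 0 is the no-effect control and ±100 the full control effect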); details: JNK3 lysate, c-Jun phosphorylation; series mostly up to 57.1 µM
Summary of the method: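 Kinase buffer: 20 mM Tris-HCl pH 7.6, 10 mM MgCl2, 1 mM DTT, 0.1 mM Na3VO4, 0.01% Tween-20; ATP 10 uM. Substrate biotin-GST-cJun(1-79), enzyme from activated HepG2 lysates. Detection by Ser73 phospho-antibody AlphaScreen.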

[8] = target: 3',5'-cyclic-AMP phosphodiesterase 4B (Homo sapiens) (UniProt Q07343); assay: qHTS Assay for Inhibitors of PDE-IV (AID 607; active means well fitted activation curve with a large enough effect in the main read-out, with a control signal flat, not every such curve was filed as active; further: % of control where 0% means no effect); details: HEK293 ACTOne CNG channel cells, membrane potential fluorescence; series mostly up to 22.9 µM
Summary of the method: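 HEK293 ACTOne cells with CNG channel (1000/well), endogenous PDE4; membrane potential dye, compounds up to 22.9 uM final. Fluorescence Ex 535/Em 590; RO 20-1724 (100 uM final) as reference.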

[9] = qHTS Assay for Lipid Storage Modulators (AID 1519; calls by dose curve; further: potency means the concentration at half of the fitted maximal effect); details: Drosophila S3 cells, BODIPY lipid droplet/cell ratio, laser cytometry, cells loaded with oleic acid; for activity change, negative = inhibition: at 57.5 µM (top of the series)
Summary of the method: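 Cells seeded at 5,000 per well were treated with compounds over a concentration series and loaded with oleic acid (400 uM, as added). Lipid droplet fluorescence (488 nm excitation, 500-530 nm channel) was read by laser-scanning cytometry and normalized to 20 uM Triacsin C.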

[10] = target: Dual specificity protein kinase CLK4 (Homo sapiens) (UniProt Q9HAZ1); assay: qHTS Assay for Inhibitors of CDC-like Kinase 4 (Kinase-Glo Assay) (AID 1770); details: recombinant Clk4, Kinase-Glo ATP depletion luminescence; series mostly up to 66.7 µM; further: on the % scale 0 is the no-effect control and ±100 the full control effect; nearly all actives have a fitted effect of over 65% in size
Summary of the method: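 Recombinant human Clk4 (25 nM) phosphorylated RS repeat peptide (100 uM) with 1 uM ATP in Tris pH 7.5/MgCl2/EGTA/DTT/Triton buffer for 4.5 h at room temperature. Residual ATP was quantified by Kinase-Glo luciferase luminescence.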

[11] = target: Dual specificity protein kinase CLK4 (Homo sapiens) (UniProt Q9HAZ1); assay: qHTS Assay for Inhibitors of CDC-like Kinase 4 (ADP-Glo Assay) (AID 1771); details: recombinant CLK4, ADP-Glo luminescence; series mostly up to 80 µM; further: on the % scale 0 is the no-effect control and ±100 the full control effect; nearly all actives have a fitted effect of over 70% in size
Summary of the method: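 25 nM Clk4, 100 uM RS peptide, 1 uM ATP (final); 2 mM MgCl2, 0.5 mM EGTA, 2.5 mM DTT, 0.01% Triton X-100; 1 hr RT. ADP-Glo readout: ATP depletion 45 min, conversion/luciferase 30 min, luminescence.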

[12] = target: Dual specificity protein kinase CLK4 (Homo sapiens) (UniProt Q9HAZ1); assay: qHTS Assay for Inhibitors of CDC-like Kinase 4 (ADP-FP Assay) (AID 1795); details: Transcreener ADP fluorescence polarization; series mostly up to 50 µM; further: on the % scale 0 is the no-effect control and ±100 the full control effect; nearly all actives have a fitted effect of over 60% in size
Summary of the method: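 Recombinant human Clk4 (6.25 nM) phosphorylated RS repeat peptide (100 uM) with 1 uM ATP in Tris pH 7.5/MgCl2/EGTA/DTT/Triton buffer for one hour. ADP was quantified by Transcreener competitive fluorescence polarization against an ADP calibration curve.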

[13] = target: Ubiquitin carboxyl-terminal hydrolase 1 (Homo sapiens) (UniProt O94782); assay: Inhibitors of USP1/UAF1: Pilot qHTS (AID 504865); details: purified USP1/UAF1, Ub-rhodamine cleavage fluorescence; series mostly up to 54.9 µM;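 further: rhodamine fluorescence freed from ubiquitin-rhodamine substrate followed over time; top concentration of the series differs between compounds; on the % scale 0 is the no-effect control and ±100 the full control effect; nearly all actives have a fitted effect of over 35% in size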
Summary of the method: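 USP1/UAF1 complex (1nM) preincubated with compound 15 min at room temperature, then Ub-Rho substrate (150nM final) added. Fluorescence read kinetically at 480/540 nm, 6 reads every 60 seconds. Buffer: 50mM HEPES pH 7.8, 0.5mM EDTA, 0.1 mg/ml BSA, 1mM TCEP, 0.01% Tween-20.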

[14] = Primary qHTS for small molecule stabilizers of the endoplasmic reticulum resident proteome: Secreted ER Calcium Modulated Protein (SERCaMP) assay (AID 1508630); details: SH-SY5Y GLuc-SERCaMP (Gaussia luciferase released on ER calcium loss) secretion, thapsigargin, luminescence; series mostly up to 38.4 µM; further: on the % scale 0 is the no-effect control and ±100 the full control effect
Summary of the method: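 The SH-SY5Y reporter protocol was run at 3 concentrations up to 38.3 uM (primary) or 11 concentrations (follow-up): 16 h compound, 100 nM thapsigargin for 4 h, then extracellular luciferase luminescence.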

[15] = measured here: cell count channel max response
[16] = measured here: lipid channel max response

Dual specificity protein kinase CLK4 (Homo sapiens), sequence (Q9HAZ1 whole entry, looked up): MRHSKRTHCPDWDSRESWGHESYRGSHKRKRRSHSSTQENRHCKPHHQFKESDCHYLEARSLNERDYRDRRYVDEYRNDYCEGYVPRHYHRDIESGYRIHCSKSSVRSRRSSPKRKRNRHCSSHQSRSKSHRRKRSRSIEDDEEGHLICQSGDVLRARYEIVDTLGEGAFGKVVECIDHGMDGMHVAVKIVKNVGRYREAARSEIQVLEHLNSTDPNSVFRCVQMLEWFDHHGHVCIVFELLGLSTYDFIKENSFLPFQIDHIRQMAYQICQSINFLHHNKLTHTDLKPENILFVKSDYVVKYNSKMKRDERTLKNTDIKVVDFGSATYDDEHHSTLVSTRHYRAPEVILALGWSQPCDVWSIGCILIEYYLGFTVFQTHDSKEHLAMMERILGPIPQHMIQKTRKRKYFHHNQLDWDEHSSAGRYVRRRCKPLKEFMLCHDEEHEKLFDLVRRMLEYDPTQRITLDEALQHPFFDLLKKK
Glucocorticoid receptor (Homo sapiens), sequence (P04150 whole entry, looked up, the tested form may be a part): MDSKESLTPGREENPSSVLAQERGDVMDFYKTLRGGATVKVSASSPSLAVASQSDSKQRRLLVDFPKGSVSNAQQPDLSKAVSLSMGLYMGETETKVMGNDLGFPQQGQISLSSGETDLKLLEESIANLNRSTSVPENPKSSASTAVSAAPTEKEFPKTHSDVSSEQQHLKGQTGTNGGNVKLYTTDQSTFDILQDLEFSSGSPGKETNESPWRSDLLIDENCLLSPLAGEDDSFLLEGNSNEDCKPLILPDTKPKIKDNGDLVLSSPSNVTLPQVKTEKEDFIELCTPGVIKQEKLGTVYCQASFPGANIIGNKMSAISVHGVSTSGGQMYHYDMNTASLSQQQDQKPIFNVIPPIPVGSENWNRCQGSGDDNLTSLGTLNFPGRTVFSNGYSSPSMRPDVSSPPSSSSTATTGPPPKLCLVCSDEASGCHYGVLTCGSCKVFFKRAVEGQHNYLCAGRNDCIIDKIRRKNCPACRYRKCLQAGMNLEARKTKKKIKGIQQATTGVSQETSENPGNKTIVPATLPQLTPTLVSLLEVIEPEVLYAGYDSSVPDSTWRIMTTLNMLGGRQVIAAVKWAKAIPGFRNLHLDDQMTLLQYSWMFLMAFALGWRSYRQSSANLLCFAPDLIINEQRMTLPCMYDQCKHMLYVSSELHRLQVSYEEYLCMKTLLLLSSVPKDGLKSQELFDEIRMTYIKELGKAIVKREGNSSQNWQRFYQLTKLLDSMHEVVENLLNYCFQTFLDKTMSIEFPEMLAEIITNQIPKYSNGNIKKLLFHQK
Ubiquitin carboxyl-terminal hydrolase 1 (Homo sapiens), sequence (O94782 whole entry, looked up): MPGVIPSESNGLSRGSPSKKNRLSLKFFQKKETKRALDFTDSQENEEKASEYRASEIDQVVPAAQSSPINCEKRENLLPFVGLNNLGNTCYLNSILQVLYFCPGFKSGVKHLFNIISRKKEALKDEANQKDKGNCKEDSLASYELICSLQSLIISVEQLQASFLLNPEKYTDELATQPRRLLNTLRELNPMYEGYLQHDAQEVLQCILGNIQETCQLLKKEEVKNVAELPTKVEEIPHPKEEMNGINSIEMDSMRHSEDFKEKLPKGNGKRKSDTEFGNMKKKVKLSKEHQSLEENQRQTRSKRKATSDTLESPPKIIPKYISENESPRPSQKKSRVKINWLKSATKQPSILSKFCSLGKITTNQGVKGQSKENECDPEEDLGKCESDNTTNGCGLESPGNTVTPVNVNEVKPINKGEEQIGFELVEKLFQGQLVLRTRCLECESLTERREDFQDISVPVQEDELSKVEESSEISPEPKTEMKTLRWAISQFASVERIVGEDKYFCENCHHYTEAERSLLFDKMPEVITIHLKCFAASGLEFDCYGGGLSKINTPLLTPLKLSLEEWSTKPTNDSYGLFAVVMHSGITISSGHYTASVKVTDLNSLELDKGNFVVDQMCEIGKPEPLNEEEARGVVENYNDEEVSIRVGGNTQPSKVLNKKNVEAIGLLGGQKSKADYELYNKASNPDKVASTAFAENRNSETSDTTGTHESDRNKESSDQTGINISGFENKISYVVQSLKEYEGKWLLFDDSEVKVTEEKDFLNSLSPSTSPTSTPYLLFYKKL
3',5'-cyclic-AMP phosphodiesterase 4B (Homo sapiens), sequence (Q07343 whole entry, looked up): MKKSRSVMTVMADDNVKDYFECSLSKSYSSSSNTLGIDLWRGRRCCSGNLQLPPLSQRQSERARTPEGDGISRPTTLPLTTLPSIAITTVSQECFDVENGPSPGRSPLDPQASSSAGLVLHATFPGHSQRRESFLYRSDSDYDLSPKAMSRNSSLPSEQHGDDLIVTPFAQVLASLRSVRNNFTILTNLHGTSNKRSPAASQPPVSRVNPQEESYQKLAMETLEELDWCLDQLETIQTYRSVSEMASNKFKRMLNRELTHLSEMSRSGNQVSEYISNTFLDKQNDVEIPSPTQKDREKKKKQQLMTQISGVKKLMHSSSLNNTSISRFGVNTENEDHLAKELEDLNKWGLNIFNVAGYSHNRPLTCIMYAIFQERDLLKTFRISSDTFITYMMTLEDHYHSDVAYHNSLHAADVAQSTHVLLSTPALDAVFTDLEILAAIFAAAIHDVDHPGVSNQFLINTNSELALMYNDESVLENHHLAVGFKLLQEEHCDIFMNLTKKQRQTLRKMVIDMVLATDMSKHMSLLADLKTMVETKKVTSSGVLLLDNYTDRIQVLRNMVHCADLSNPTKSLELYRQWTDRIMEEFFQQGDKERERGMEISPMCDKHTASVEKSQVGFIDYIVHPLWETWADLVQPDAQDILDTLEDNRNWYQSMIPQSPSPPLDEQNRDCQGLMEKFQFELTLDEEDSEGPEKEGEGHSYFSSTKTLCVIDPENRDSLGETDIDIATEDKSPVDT
Lysosomal acid glucosylceramidase (Homo sapiens), sequence (P04062 whole entry, looked up): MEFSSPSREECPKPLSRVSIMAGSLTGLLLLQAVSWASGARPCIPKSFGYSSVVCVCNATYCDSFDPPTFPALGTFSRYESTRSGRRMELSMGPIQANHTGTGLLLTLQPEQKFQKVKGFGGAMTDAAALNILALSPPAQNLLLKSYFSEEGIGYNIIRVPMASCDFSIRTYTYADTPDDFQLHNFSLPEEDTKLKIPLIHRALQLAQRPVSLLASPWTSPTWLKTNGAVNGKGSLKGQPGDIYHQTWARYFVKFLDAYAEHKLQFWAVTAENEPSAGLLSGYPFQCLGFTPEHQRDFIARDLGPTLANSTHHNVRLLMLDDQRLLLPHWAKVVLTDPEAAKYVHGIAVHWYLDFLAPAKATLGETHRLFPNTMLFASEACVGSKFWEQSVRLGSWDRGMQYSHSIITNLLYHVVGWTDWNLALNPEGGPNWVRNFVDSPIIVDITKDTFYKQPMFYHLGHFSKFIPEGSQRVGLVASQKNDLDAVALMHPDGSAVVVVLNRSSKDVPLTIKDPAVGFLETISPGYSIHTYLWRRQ

Compound | Potency [1] | activity change, negative = inhibition [2] | activity change, negative = inhibition [3] | activity, negative = inhibition [4] | Potency [5] | Potency [6] | outcome [7] | Potency [8] | activity change, negative = inhibition [9] | max response [9, 15] [%] | max response [9, 16] [%] | Potency [10] | Potency [11] | Potency [12] | Potency [13] | Potency [14] | Potency [9]
O=c1c(-c2cc(F)cc(F)c2)nc2cnc(N3CCOCC3)nc2n1Cc1cccs1 | > 11.4 µM (inactive) | 6.66% (inactive) | 22.7% (inactive) | 6.69% (inactive) | > 9.22 µM (inactive) | > 46 µM (inactive) | inactive | inactive | 3.39% (inactive) | 18.1 | 23.4 | inactive | inactive | inactive | inactive | inactive | 
Cc1nc2cnc(OCc3ccccc3)nc2n(C)c1=O | > 11.4 µM (inactive) | -10% (inactive) | -3.24% (inactive) | -5.11% (inactive) | > 9.22 µM (inactive) | > 46 µM (inactive) | inactive | inactive | 7.08% (inactive) | 13.5 | 17.9 | inactive | inactive | inactive | inactive | inactive | 
COc1cccc(Cn2c(=O)c(-c3ccc(F)cc3)nc3cnc(OC)nc32)c1 | > 11.4 µM (inactive) | -1.52% (inactive) | -0.296% (inactive) | 6.3% (inactive) | > 9.22 µM (inactive) | > 46 µM (inactive) | inactive | inactive | 7.13% (inactive) | 25.9 | 31.8 | inactive | inactive | inactive | inactive | inactive | 
CN(C)Cc1ccccc1-c1cncnc1Nc1ccccc1 | > 11.4 µM (inactive) | 7.98% (inactive) |  | 13.5% (inactive) | > 46 µM (inactive) | > 46 µM (inactive) | inactive | inactive | 5.53% (inactive) | 18.6 | 26.9 | inactive | inactive | inactive | inactive | inactive | 
COCCn1c(=O)c(-c2cn(C)c3ccccc23)nc2cnc(N3CCOCC3)nc21 | > 11.4 µM (inactive) | -12.3% (inactive) | 5.44% (inactive) | -11.9% (inactive) | > 9.22 µM (inactive) | > 46 µM (inactive) | inactive | inactive | 4.05% (inactive) | 6.29 | 8.52 | inactive | inactive | inactive | inactive | inactive | 
COCCn1c(=O)c(-c2cn(C)c3ccccc23)nc2cnc(Oc3cccc(Cl)c3)nc21 | > 11.4 µM (inactive) | -7.97% (inactive) | 5.68% (inactive) | 3.06% (inactive) | > 9.22 µM (inactive) | > 46 µM (inactive) |  | inactive | -4.01% (inactive) | 23.7 | 16.7 | inactive | inactive | inactive | inactive | inactive | 
COc1ccc(Oc2ncc3nc(-c4ccc(Cl)cc4)c(=O)n(C[C@H]4CCCO4)c3n2)cc1 |  |  |  |  |  |  |  |  |  |  |  |  |  |  |  |  | 28.2 µM (active)
